Screening results: PubChem, several laboratories
A selection: hits, their analogues and other compounds. The true share with any hit is near 13%.
Lmaj promast: Leishmania major promastigote growth inhibition, primary screen; Leishmania major promastigotes, resazurin fluorescence viability; inhibition, % at 10 µM; hit rate 9% among 200,000; AID 1063, 2008; in the data active = inhibition above about 50%;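 note: promastigotes grown with compound for 44 hours at 28 °C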
WT yeast gro inh: growth inhibition of WT strain, primary screen, mitochondrial fusion inhibitor project, WT and mutant strains, chemical genetic; AID 1362, 2008; mitochondrial fusion phenotypic screen; inhibition, % at 10 µM; hit rate 2.1% among 190,000; in the data active = inhibition above about 58%; tested in S. cerevisiae
CHOP inh: inhibitors of CHOP promoter induction, primary screen, cell-based, unfolded protein response, luciferase reporter. inhibition, % at 10 µM. hit rate 3.8% among 220,000. CHO-K1 CHOP-promoter luciferase, tunicamycin-induced, 15-18 h;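 active = compounds that reduced the stress-induced luciferase reporter signal by more than about 70% of percent inhibition, limit read from the data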;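 note: 0% = tunicamycin plus vehicle and 100% = wells without tunicamycin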
RAM inhibit: inhibitors of the yeast RAM network, primary screen, dse1pr::URA3 reporter, 5-FOA selection | S. cerevisiae dse1pr::URA3 reporter, 5-FOA growth OD615, 2 d; analog-sensitive cbk1-as2 kinase mutant strain | inhibition, % at 50 µM | hit rate 1.8% among 190,000 | AID 868, 2007;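 active = inhibition above a set limit, 3 SD over mean compound inhibition, cut at about 8.4% in these data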;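 note: 0% = DMSO-only wells with no growth and 100% = 10 µM 1-NA-PP1 full growth; inhibition rescues growth on 5-FOA so higher OD means more RAM inhibition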
* = called active by the depositor; / = not tested or not shown.

SMILES	Lmaj promast	WT yeast gro inh	CHOP inh	RAM inhibit
O=c1[nH]c(=O)c2nc(-c3ccc(Cl)cc3)cnc2[nH]1	-1.3	6.3	41.4	1.0
Cc1ccc(C)c(N2CCN(c3cnn(-c4nc5ccccc5s4)c(=O)c3Cl)CC2)c1	31.9	3.6	69.7	9.1*
CC(C)N(Cc1nc(-c2ccc(Cl)cc2)no1)C(=O)CCC1CCCC1	-6.9	67.4*	83.8*	4.2
N#Cc1ccc(OCC(=O)Nc2ccccc2NS(=O)(=O)c2cccs2)cc1	63.1*	-15.6	42.8	1.2
C=Cc1ccc2c(c1)N(C)C(=C)S2	-5.6	-2.0	9.9	2.9
COCCCN1C(=O)C(=O)/C(=C(/O)c2ccccc2)C1c1ccc(N(C)C)cc1 (stereo unspecified)	-5.0	-4.1	-19.0	0.5
Fc1ccc(-n2cc(-c3ccccc3)c3c(NN4CCOCC4)ncnc32)cc1	97.2*	0.6	9.2	0.9
c1cc(CN2CCCCC2)cc(OCCCNc2nc3ccccc3s2)c1	/	/	-13.7	/
CCN(CC)C(=O)Cn1cc(C(=O)C2CC2)c2ccccc21	0.1	2.5	1.9	1.2
CN(CC(=O)Nc1ccc(S(=O)(=O)N2CCCC2)cc1)Cc1c(F)cccc1Cl	99.7*	8.1	36.0	2.7
CCN(c1ccccc1)S(=O)(=O)c1ccc(OC)c(NC(=O)CNC)c1	7.3	-9.7	22.7	-0.6
COCCN(CCOC)C(=O)c1ccc(SCc2ccc(C)cc2)c([N+](=O)[O-])c1	-7.5	5.2	15.5	3.4
COc1cc(CNCCN2CCOCC2)ccc1OCc1ccc(Cl)cc1Cl	100.5*	-7.3	15.8	-0.8
O=C(CCCC(=O)OCC(Cl)=C(Cl)Cl)Nc1ccc(F)cc1	-9.1	13.1	28.4	-0.8
CC(=O)NC(=S)Nc1ccc(NC(=S)NC(=O)/C=C/c2ccco2)cc1	/	/	7.8	/
C/C(N)=C(/C#N)C(=O)CSc1nnc(Nc2cccc(C)c2)s1	76.3*	-15.4	-10.8	5.2
Cc1cc(Cl)ccc1OCC(=O)N1CC(C)CC(C)C1 (stereo unspecified)	3.0	-5.4	63.6	-1.4
CCOC(=O)C(=Cc1c[nH]c2ccc(S(=O)(=O)N(C)C)cc12)C(=O)OCC	/	/	-122.0	/
CC(=O)c1cc2c(cc1NS(=O)(=O)c1ccccc1F)OCO2	-2.7	-17.3	-6.0	1.1
COC(=O)/C=C/c1oc2ccccc2c1C	-5.1	-15.8	-15.0	0.0
O=C(N/N=C/c1c(O)ccc2ccccc12)c1ccc[n+](CCO)c1	-12.5	-11.5	14.6	1.1
COc1ccc(/C=C2/CCc3ccccc3C2=O)cc1OC	52.4*	-8.5	15.9	0.8
CC(C)(C)C(=O)c1sc2nc(-c3cccs3)cc(C(F)(F)F)c2c1N	53.9*	6.5	-27.6	4.5
COc1cc(NS(=O)(=O)c2ccc(NC(=S)NC(=O)/C=C/c3ccc(OC)c(OC)c3)cc2)ncn1	-9.8	4.1	79.2*	6.2
Cn1cc(C(c2ccccn2)c2cn(C)c3ccccc23)c2ccccc21	32.0	/	77.6*	0.9
SMILES	Lmaj promast	WT yeast gro inh	CHOP inh	RAM inhibit
Cc1cc(=O)[nH]c(=S)n1-c1ccccc1	-2.6	9.5	17.5	1.2
Cc1ccsc1C(=O)NCCC(c1ccccc1)c1ccccc1	40.4	67.1*	14.1	7.1
O=C(NCC1CCCO1)C(=O)NCC(c1ccco1)N1CCN(c2ccccc2F)CC1 (stereo unspecified)	53.5*	6.2	0.3	0.1
CC1CN(c2ncnc3c2c(-c2ccccc2)cn3-c2ccc(F)cc2)CC(C)O1 (stereo unspecified)	26.1	75.2*	63.9	8.7*
COc1nc(C)nc(Cl)c1NC1=NCCN1	/	/	1.7	/
COc1ccc(OC)c(C(c2nnnn2CCC(C)C)N2CCN(C(=O)c3ccco3)CC2)c1 (stereo unspecified)	39.6	15.8	1.4	0.0
NC1=NC(=O)/C(=C/c2cn(CCC(=O)O)nc2-c2ccc(F)cc2)S1	-1.6	-17.6	6.3	7.5
C/C(=N\NC(=S)NCc1ccccc1)c1cccc(Br)c1	-2.0	69.6*	14.8	6.2
COc1ccc(OC)c(C2C(C(=O)Nc3nc4ccccc4s3)=C(C)NC3=C2C(=O)CCC3)c1 (stereo unspecified)	97.7*	-10.2	-69.6	3.9
C=CCn1c(=O)c(C(=O)NCCc2ccccc2)c(O)c2ccccc21	-10.0	-8.8	48.0	10.1*
C[C@@H](C(=O)N1CCN(C(=O)OC(C)(C)C)CC1)n1cc(-c2cn([C@@H](C)C(=O)N3CCN(C(=O)OC(C)(C)C)CC3)nn2)nn1	/	/	17.8	/
CCCCN(CC)CCCNC(=O)c1csc2c1CCCCC2	86.8*	-14.5	-0.4	1.0
O=C(O)/C=C/C(=O)N1CCN(c2ccc(F)cc2)CC1	-5.0	2.9	12.7	3.4
Cc1c(OCc2ccccc2)cccc1OCc1ccccc1	-1.1	65.6*	22.0	3.1
CN(Cc1ccccc1)S(=O)(=O)c1ccc2[nH]cc(C(=O)NCC3CCCO3)c(=O)c2c1 (stereo unspecified)	98.6*	-13.1	-20.2	8.7*
CCCNC(=O)C(=O)Nc1ccc(N(C)C)cc1	-4.8	-2.7	-14.0	-0.1
COCCn1c(N)c(N(Cc2ccccc2)C(=O)C2CCCC2)c(=O)[nH]c1=O	1.1	-4.8	2.1	0.2
Cc1ccccc1NC(=S)N(Cc1ccccc1)Cc1cccnc1	85.8*	-11.9	17.4	0.0
Cc1ccc(C(=O)N/C(=C\c2cccs2)C(=O)NCCCn2ccnc2)cc1C	0.0	-7.0	25.2	2.1
CCn1ccnc1CN1CCc2c([nH]c3ccccc23)C1C1CCCCC1 (stereo unspecified)	39.5	65.1*	34.4	0.6
CC1Cc2ccccc2N1C1=NS(=O)(=O)c2ccccc21 (stereo unspecified)	0.2	5.5	0.9	2.6
Cc1ccc(C(=O)N/C(=C\c2ccc(Cl)cc2)C(=O)NCC2CCCO2)cc1 (stereo unspecified)	-4.2	0.3	-20.6	4.1
COc1cccc(CN(C)C(=O)c2cccc(OC3CCN(C4CCCC4)CC3)c2)c1	63.5*	3.4	15.3	0.8
O=C(C1=C[C@H](C2CCCCC2)C[C@H](OCCCCO)O1)N1CCN(Cc2ccccc2)CC1	59.0*	17.1	1.7	2.5
CCOC(=O)NC(C(Cl)(Cl)Cl)S(=O)(=O)c1ccccc1 (stereo unspecified)	/	/	8.0	/
SMILES	Lmaj promast	WT yeast gro inh	CHOP inh	RAM inhibit
COc1ccc(CN(C)C2CCCCC2)cc1	87.1*	12.2	-7.1	-0.3
O=C(CN(Cc1ccccc1)S(=O)(=O)c1ccc2c(c1)OCCO2)N/N=C/c1ccc(F)cc1	8.1	32.3	49.4	1.1
CCOC(=O)c1c(C)nc2sc3c(=O)n(-c4ccc(C(C)=O)cc4)nnc3c2c1-c1ccc(Cl)cc1	54.2*	13.5	38.9	4.0
CNC(=S)N1N=C(c2ccccc2)CC1c1ccc(OC)c(OC)c1 (stereo unspecified)	3.0	21.8	19.4	0.6
C/C(=N\Nc1ccc(F)cc1F)c1ccc(F)cc1	-8.5	-5.0	-2.6	-0.7
COC(C[C@@H](O)C[C@H](O)COCc1ccccc1)OC	/	/	10.6	/
COc1ccccc1C(c1nnnn1Cc1ccco1)N1CCN(c2cccc(C)c2C)CC1 (stereo unspecified)	74.2*	28.4	18.8	3.3
O=c1c2c([nH]c3ccccc13)CCCCCC2	63.6*	15.3	6.4	-0.2
Cc1ccc(-c2nc3ncccc3o2)cc1NC(=O)c1ccco1	99.2*	/	/	/
